Source: PubChem BioAssay (several laboratories)
Only some compounds are listed: those with a hit (about 4.5% of all), similar ones and a draw of the others.
PrPC surface inh: reduces human prion protein on the cell surface | cell surface PrPC, TR-FRET read-out | inhibition, % at 13.8 µM | hit rate 0.43% among 370,000; in the data active = inhibition above about 24%; note: 0% = median of the test wells and 100% = reference compound wells
PrP 5UTR inh: suppresses PrP 5' UTR mRNA reporter expression. cell-based PrP 5' UTR mRNA reporter, plate reader. inhibition, % (test concentration not listed). hit rate 0.35% among 340,000; in the data active = inhibition above about 52%; note: 0 = median of the neutral control wells
FBA Mtb inh: inhibits M. tuberculosis FBA enzyme. purified M. tuberculosis FBA, fluorescence read-out. inhibition, % at 1 µM. hit rate 2.3% among 360,000; in the data active = inhibition above about 27%;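 note: 0% = vehicle and 100% = reference inhibitor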
Target sequence (P9WQA3 whole entry, looked up): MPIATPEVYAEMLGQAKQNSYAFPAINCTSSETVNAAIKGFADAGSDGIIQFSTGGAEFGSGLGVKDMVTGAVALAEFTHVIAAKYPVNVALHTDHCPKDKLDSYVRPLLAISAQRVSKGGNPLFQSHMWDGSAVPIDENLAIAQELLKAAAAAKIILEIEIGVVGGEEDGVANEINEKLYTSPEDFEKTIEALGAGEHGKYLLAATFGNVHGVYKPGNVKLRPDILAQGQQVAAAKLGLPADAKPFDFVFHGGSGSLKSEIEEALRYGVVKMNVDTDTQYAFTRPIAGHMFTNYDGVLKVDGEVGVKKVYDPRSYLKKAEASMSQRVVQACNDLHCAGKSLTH
GDH-TPI inh: inhibits GDH-TPI coupling enzymes, artifact for Mtb FBA screen | GDH-TPI coupled enzyme counterscreen, NADH absorbance | hit rate 1.2% among 360,000 | inhibition, % at 4.8 µM | AID 588335; in the data active = inhibition above about 30%;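 note: 0% = DMSO wells and 100% = wells lacking the enzyme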
BJeLR viability: BJeLR cell viability loss | hit rate 0.17% among 300,000 | inhibition, % (concentration not given with the values) | BJeLR (HRASV12) viability, CellTiter-Glo ATP luminescence, 48 h | AID 1554; in the data active = inhibition above about 50%; inconclusive = no clear call, values can overlap the other calls
PfHsp40 rescue: compounds rescuing yeast from Plasmodium falciparum HSP40 toxicity | S. cerevisiae expressing PfHsp40, growth rescue, ATP luminescence | growth rescue, % at 12.5 µM | hit rate 0.68% among 340,000; in the data active = growth rescue above about 28%, passing the limit was not always enough; inconclusive = no clear call, values can overlap the other calls;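 note: yeast W303a lacking pdr1 and pdr3 grown in galactose medium; growth measured after three days at 30 °C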
PrP 5UTR single: prion 5' UTR mRNA inhibition, cherry-pick retest; shares compounds with PrP 5UTR inh; cell-based prion protein 5' UTR reporter, plate reader; inhibition, % at 2.5 µM; hit rate 48% among 1,100; AID 504592; in the data active = inhibition above about 54%; inconclusive = no clear call, values can overlap the other calls
* = called active by the depositor; ? = inconclusive; · = not tested or not shown; ! = not confirmed by another sample.

SMILES | PrPC surface inh | PrP 5UTR inh | FBA Mtb inh | GDH-TPI inh | BJeLR viability | PfHsp40 rescue | PrP 5UTR single
Cc1noc(C)c1C(=O)OCC(=O)Nc1ccc(S(N)(=O)=O)cc1 | 7.6 | -8.8 | 1.7 | 11.8 | · | -0.9 | ·
O=C(NC1=NCCS1)C1COc2ccccc2O1 (stereo not given) | -2.5 | 72.1* | 4.3 | -1.5 | 10.4 | 0.7 | 77.3*
CN1C2CCC1/C(=C/c1ccccn1)C(=O)/C2=C\c1ccccn1 | 6.3 | 78.1* | -3.1 | 45.8* | · | -0.2 | 91.1*
COc1ccccc1N1CCN(Cc2ccc(C(=O)O)cc2)CC1 | 2.4 | -19.7 | -0.6 | 13.9 | 5.8 | -3.1 | ·
c1ccc(-c2nn(-c3ccccc3)[n+](-c3ccccc3)n2)cc1 | -11.3 | -33.6 | -3.2 | 0.5 | · | 2.2 | ·
O=C(NC(=O)c1ccccc1)Nc1ccccn1 | -7.3 | 75.0* | 4.5 | -4.5 | 28.2 | -5.9 | 76.1*
CC(=O)CC[C@H]1CC[C@]2(CCCN(C(=O)c3ccco3)C2)O1 | 1.2 | · | · | · | · | · | ·
COc1cc(C)c(C)cc1S(=O)(=O)NC1CC(C)(C)NC(C)(C)C1 | -1.7 | -24.4 | 1.0 | 1.6 | 0.3 | ? | ·
N/C(=N\OC(=O)c1ccccc1Cl)c1ccncc1 | -8.3 | -78.8 | -1.9 | -2.4 | -0.3 | -0.2 | ·
Cc1cc(C(=O)CN2C(=O)c3ccccc3S2(=O)=O)c(C)n1C(C)C | -8.4 | 60.3* | 4.5 | 4.8 | · | -2.5 | 64.2*
CC(C)(C)C(=O)Nc1cccc(-c2nnc(-c3cccc(NC(=O)C(C)(C)C)c3)o2)c1 | -0.1 | 59.3* | 2.1 | -4.7 | 4.0 | 0.1 | -44.4
COc1ccc(-c2ccc(C(=O)NC3CCCCC3)c3occc23)c(C)c1 | 7.1 | · | 15.1 | 2.7 | · | · | ·
O=C(Nc1nnc(-c2cccnc2)s1)c1cnc2ccccc2c1 | -8.1 | · | · | · | · | · | ·
COc1cccc(/C=N/Nc2ccc([N+](=O)[O-])cn2)c1O | -4.0 | 58.1* | -8.3 | 5.3 | 34.5 | 3.1 | 47.8
C=CCN=C1NN=C(c2cc(C)n(CC=C)c2C)CS1 | -3.7 | 82.7* | -2.1 | 7.8 | 6.3 | 0.0 | 78.8*
CCNC(=O)CC1C(=O)N(CC)C(=S)N1NC(=O)c1cccnc1 (stereo not given) | -1.1 | 80.3* | -2.6 | -10.1 | 4.3 | 0.3 | -7.8
CCN1CCN(CC(=O)N2N=C(c3cccs3)CC2c2ccc(OC)c(OC)c2)C(=O)C1=O (stereo not given) | -17.2 | -10.7 | 6.7 | 5.7 | 5.4 | 1.5 | ·
CN1CCN(C(=O)c2ccc3c(=O)n(Cc4ccco4)c(=S)[nH]c3c2)CC1 | -11.1 | -24.1 | -10.3 | 19.2 | -19.2 | -1.1 | ·
Cc1cccc(N(C(=O)CNC(=O)c2ccco2)C(C(=O)NC2CCCCC2)c2cccnc2)c1 (stereo not given) | -7.2 | -16.8 | 1.7 | 8.3 | -7.1 | 0.7 | ·
COc1cccc(NC(=O)C2CCCN2C(=O)Nc2cccc3c2OCO3)c1 (stereo not given) | 13.9 | · | · | · | · | · | ·
COc1ccc(/C=C(/NC(=O)c2ccco2)C(=O)Nc2ccc(C(=O)O)cc2)cc1 | -10.9 | -17.4 | -2.2 | 12.1 | -12.6 | 0.5 | ·
CC1OC(OC2C=C3CCC4C(CCC5(C)C(c6ccc(=O)oc6)CCC45O)C3(C)CC2)C(O)C(OC2OC(CO)C(O)C(O)C2O)C1O (stereo not given) | -3.8 | 93.2* | 4.5 | 1.7 | · | -1.1 | 91.8*
CCn1c(C)cc(C(=O)CN2C(=O)c3ccccc3S2(=O)=O)c1C | -4.1 | 67.4* | 0.8 | 7.4 | · | -0.3 | 68.7*
Cc1ccc(-n2nnc(-c3nccs3)n2)cc1 | 0.0 | 76.7* | 3.5 | -14.4 | 23.4 | -2.1 | 62.3*
Cc1ccc(S(=O)(=O)CC(=O)Nc2ccc(S(=O)(=O)Nc3ccccn3)cc2)cc1 | -3.0 | 80.2* | 5.6 | -2.6 | -2.5 | -0.5 | -19.6
SMILES | PrPC surface inh | PrP 5UTR inh | FBA Mtb inh | GDH-TPI inh | BJeLR viability | PfHsp40 rescue | PrP 5UTR single
Cc1nn(-c2ccccc2)c(Cl)c1C(=O)NCCCCNC(=O)c1c(C)nn(-c2ccccc2)c1Cl | -2.7 | 74.4* | 0.8 | 10.1 | -13.7 | 2.2 | 6.2
Cc1nn(-c2ccccc2)c(C)c1/C=N/NC(=O)c1cc(-c2ccccc2)n[nH]1 | 16.3 | 65.9* | 0.6 | 5.1 | 34.9 | 0.7 | 79.7*
CCN(CC)c1ccc(/C=N/N=C(N)N)c(O)c1 | 5.9 | 62.1* | -5.9 | 7.6 | 48.2 | -1.5 | 90.1*
N#Cc1ccc(COC(=O)c2cnc3ccccc3n2)cc1 | 5.0 | -18.3 | -1.2 | 14.9 | -10.5 | 0.1 | ·
Fc1ccc(-n2nnc(-c3cnc4ccccc4c3)n2)cc1 | -4.0 | 71.5* | -1.1 | -3.5 | 8.1 | 1.8 | 53.6*
CC(C)OCCCNC(=O)Cc1ccc(Br)cc1 | 2.8 | 82.9* | -0.4 | 4.9 | 1.0 | -0.1 | 0.9
Cc1ccc(-n2[nH]c(=O)c(-c3ccccn3)c2C)cc1 | 9.5 | 71.6* | 0.2 | 5.1 | 4.0 | -1.6 | 68.4*
CCOc1ccc(OCc2cccc(C(=O)N3CCOCC3)c2)cc1 | 9.5 | 60.9* | 2.5 | 2.5 | 0.3 | -1.3 | 70.0*
CCOc1ccc(N(CC(=O)N2CCc3ccccc32)S(=O)(=O)c2c(C)noc2C)cc1 | -5.0 | 79.1* | 1.2 | -16.8 | 1.2 | -0.5 | 9.0
NCCCS(=O)(=O)O | 5.6 | 73.6*! | 6.5 | 2.6 | -16.7 | 0.6 | -7.4
O=C(CSc1ccsc1[N+](=O)[O-])NCc1ccco1 | -20.2 | -18.5 | 4.8 | 10.4 | 0.2 | -1.4 | ·
COC(=O)C1=C(c2ccccc2OCc2ccccc2)C[C@@H]2CC[C@H]1N2C(=O)NCCc1ccc(F)cc1 | 10.2 | 58.1* | 2.3 | 7.0 | · | 4.6 | 2.0
COC(=O)CNC(=O)C12CC3CC(C1)CC(c1ccc(C)cc1)(C3)C2 | 1.9 | 77.8* | 0.3 | -0.6 | -14.7 | 3.7 | -25.6
NC(=O)c1ccc(O)c2ncccc12 | -10.7 | · | · | · | · | · | ·
Fc1cccc(/C=N/Nc2nc3ccccc3[nH]2)c1 | -3.2 | · | · | · | 4.7 | · | ·
CCCCN1CC(=O)N2[C@H](C[C@@]3(n4ccc5ccccc54)c4ccccc4N(S(=O)(=O)c4ccccc4)[C@@H]23)C1=O | -1.2 | · | · | · | · | · | ·
Cn1ncnc2c(=O)n(C)c(=O)nc1-2 | · | 95.9* | -2.9 | 12.5 | 21.4 | 0.2 | 97.6*
CN(C)C=Nc1nc2ccccc2nc1N1CCCC1 | -9.4 | 54.2* | 20.4 | 3.5 | 8.3 | 1.5 | -3.1
O=S1(=O)c2c(NCc3ccco3)cccc2Oc2ccccc2CN1Cc1cn(Cc2cccc(F)c2)nn1 | 0.6 | · | · | · | · | · | ·
Cc1cc(=O)oc2cc(NC(=O)CCOc3ccccc3)ccc12 | -0.4 | -31.7 | 20.2 | 16.5 | -6.2 | -0.7 | ·
O=C1/C(=C/c2ccco2)SC(=S)N1CC1CCCO1 (stereo not given) | -5.2 | -36.6 | -1.2 | 1.6 | 7.7 | 1.4 | ·
CCOc1ccccc1NC(=O)CN1C(=O)C(=O)N(Cc2ccco2)C1=O | 2.5 | 0.9 | 6.2 | 0.0 | 2.4 | -1.2 | ·
Cc1cc(C(=O)COC(=O)c2cccnc2Cl)c(C)n1CC1CCCO1 (stereo not given) | 1.3 | 58.7* | -2.4 | -1.6 | 10.2 | -2.3 | 43.2
CCN1/C(=C\C(=S)Nc2ccccc2)Sc2ccccc21 | 22.6 | -38.7 | -0.8 | 0.0 | 6.4 | -0.3 | ·
